Screening results as filed in PubChem BioAssay.
A selection: hits, their analogues and other compounds. The true share with any hit is near 9.3%.
SMN2 splice up – SMN2 splice variant enhancement; Potency, µM (series often up to 46.1 µM), for the others: at the top dose activity change, positive = activation, usual class: activators; hit rate 2.8% among 210,000; HEK293 SMN2-luciferase splicing reporter, luminescence, 30-36 h; further: % of control where 0% means no effect; nearly all actives have a fitted effect of over 55% in size
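qHTS luciferase splicing reporter: luminescence rises when SMN2 exon 7 is included in transfected HEK293 cells. Compound exposure lasted 30-36 h at 37C, with 4.5 mM final sodium butyrate as control, followed by a ONE-Glo read.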
ELG1 genotox – induces genotoxicity in HEK293T cells with luciferase-tagged ELG1; HEK293T ELG1-luciferase reporter, luminescence, 16 h; AID 504466; hit rate 1.3% among 330,000; Potency, µM (doses to about 46 µM), without a hit: top-dose activity change, positive = activation, hits mostly activators; further: % of control where 0% means no effect; nearly all actives have a fitted effect of over 60% in size
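Step 1: seed 2,000 HEK293T ELG1-luciferase cells per well. Step 2: add compound or DMSO, incubate 16 hr at 37 °C. Step 3: ONE-Glo, 30 min at room temperature, read luminescence.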
ELG1 DNA repair – ELG1-dependent DNA repair inhibition. HEK293T ELG1-luciferase reporter, luminescence, 16 h; DNA damage induced by 5-fluorouridine. Potency, µM (titrated, usually from 46.1 µM), inactives show at the highest dose activity change, negative = inhibition, usual class: inhibitors. hit rate 2.3% among 330,000; further: on the % scale 0 is the no-effect control and ±100 the full control effect; nearly all actives have a fitted effect of over 55% in size
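In this reporter screen, reduction of luminescence relative to DMSO vehicle indicated activity. Compounds and 5-fluorouridine were added together to 2,000 cells per well, incubated for 16 hr at 37 °C, then developed with ONE-Glo.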
NPC1 prom act – NPC1 promoter activation; Huh7 NPC1 promoter luciferase reporter, 24 h; Potency, µM (series often up to 9.22 µM), for the others: top-dose activation, actives largely listed as activators; hit rate 2.4% among 320,000; AID 485313; further: % of control where 0% means no effect; nearly all actives have a fitted effect of over 60% in size
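Stable NPC1-promoter luciferase Huh7 line; cpd (DMSO) 24 h, 37 °C, 5% CO2; Amplite luciferase reagent 10 min RT; luminescence readout. qHTS format.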
Rab9 promoter act – Rab9 promoter activation | Potency, µM (highest dose often 9.22 µM), inactives show at the top dose activation, negative = inhibition, hits mostly activators | Huh7 Rab9 promoter-luciferase reporter, luminescence, 24 h | hit rate 2.8% among 320,000; further: % of control where 0% means no effect; nearly all actives have a fitted effect of over 60% in size
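Using Huh7 cells stably transfected with Rab9 promoter–luciferase, compounds were incubated 24 h at 37 °C, 5% CO2; luciferase luminescence was read 10 min after reagent addition.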
FLuc counter – firefly luciferase modulation, counter-screen for miR-21 project; Potency, µM (series often up to 57.5 µM), without a hit: at the highest dose activity change, negative = inhibition, most hits filed as inhibitors; P08659; purified FLuc, Km substrates, luminescence inhibition; hit rate 6.9% among 360,000;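 further: plate controls were vehicle for no effect and reference inhibitor for full effect; nearly all actives have a fitted effect of over 55% in size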
Target sequence (P08659 whole entry, looked up): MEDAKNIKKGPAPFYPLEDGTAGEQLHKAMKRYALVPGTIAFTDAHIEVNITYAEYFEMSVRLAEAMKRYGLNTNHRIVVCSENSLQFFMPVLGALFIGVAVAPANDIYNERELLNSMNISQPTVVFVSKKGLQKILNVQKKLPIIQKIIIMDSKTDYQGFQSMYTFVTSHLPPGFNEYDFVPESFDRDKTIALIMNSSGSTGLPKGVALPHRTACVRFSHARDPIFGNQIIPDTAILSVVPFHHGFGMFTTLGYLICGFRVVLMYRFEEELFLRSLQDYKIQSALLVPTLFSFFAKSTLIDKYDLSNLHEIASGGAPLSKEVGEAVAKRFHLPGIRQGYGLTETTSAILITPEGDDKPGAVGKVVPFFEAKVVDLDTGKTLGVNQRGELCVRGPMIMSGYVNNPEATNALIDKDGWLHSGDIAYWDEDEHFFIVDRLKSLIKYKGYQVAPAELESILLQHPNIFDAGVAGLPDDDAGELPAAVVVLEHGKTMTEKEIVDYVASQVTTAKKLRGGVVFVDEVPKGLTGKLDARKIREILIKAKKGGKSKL
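Purified P. pyralis luciferase, 10 nM final, with Km-level 10 uM D-luciferin and 10 uM ATP in 50 mM Tris acetate pH 7.5, 10 mM Mg acetate, 0.01% Tween-20, 0.05% BSA; 6-point qHTS titration about 60 µM downward; luminescence read.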
The depositor's hits bear a star; [ ] = remark or other dose. The call rests on the fitted dose curve; in most records, active means well fitted curve in the direction sought with a large enough effect; inconclusive means small, poorly fitted or top-dose-only effect, or another doubt; inactive means no such curve, though single readings can be large; an effect the other way counts as inactive or inconclusive. Potency means the concentration at half of the fitted maximal effect.

Screening Cc1ccc(-n2c3c(c(=O)[nH]c2=O)C(NC(=O)c2ccccc2C)(C(F)(F)F)C(=O)N3)cc1 (stereo unspecified) returned SMN2 splice up -7% and FLuc counter -1%.
For CCOC(=O)C1C(=O)OC(C)(C)C1C(C)C(=O)c1ccc(C)cc1 (stereo unspecified) the results were SMN2 splice up -4%, ELG1 genotox -2%, ELG1 DNA repair -7%, NPC1 prom act 2%, Rab9 promoter act -2% and FLuc counter 1%.
Screening COc1ccccc1/C=C1\SC(=S)N(CCC(=O)Nc2ccc(C(=O)O)c(O)c2)C1=O returned ELG1 genotox 4%, ELG1 DNA repair -5%, NPC1 prom act -1%, Rab9 promoter act 5% and FLuc counter 6µM*.
`COc1ccc2nc(N(Cc3ccccc3)C(=O)CCNC(C)=O)sc2c1` gave ELG1 genotox inconclusive, ELG1 DNA repair inconclusive, NPC1 prom act inconclusive, Rab9 promoter act inconclusive and FLuc counter 19µM*.
For C/C(CC(=O)Nc1ccc(N(C)C)cc1)=N\NC(=O)c1ccccc1O the results were ELG1 genotox -1%, ELG1 DNA repair inconclusive, NPC1 prom act 5%, Rab9 promoter act 10% and FLuc counter 12µM*.
`COc1ccc(/C=C/C(=O)c2ccccc2)cc1COc1ccc(F)cc1` gave SMN2 splice up -19%, ELG1 genotox -2%, ELG1 DNA repair -22%, NPC1 prom act -2%, Rab9 promoter act -5% and FLuc counter 9.5µM*.
For C/C(=N\NC(=O)c1nn(C)c(C)c1Br)c1cccc(NC(=O)c2ccc(F)cc2)c1 the results were SMN2 splice up inconclusive, ELG1 genotox 8%, ELG1 DNA repair inconclusive, NPC1 prom act 28%, Rab9 promoter act inconclusive and FLuc counter 1.9µM*.
O=C(CSc1nc2ccccc2c(=O)n1Cc1ccccc1)NCc1ccco1 was read as SMN2 splice up -15%, ELG1 genotox 1%, ELG1 DNA repair 8%, NPC1 prom act 0%, Rab9 promoter act 1% and FLuc counter 1%.
Screening CN(C)/C=C1\C(=O)N(c2ccc(F)cc2F)C(c2cccnc2)S1(=O)=O (stereo unspecified) returned ELG1 genotox 0%, ELG1 DNA repair 4%, NPC1 prom act -3%, Rab9 promoter act -1% and FLuc counter 0%.
O=C(O)c1cc(-c2ccc(Cl)s2)nc2ccccc12 was read as SMN2 splice up inconclusive, ELG1 genotox -2%, ELG1 DNA repair inconclusive, NPC1 prom act 1%, Rab9 promoter act 4% and FLuc counter 15µM*.
`O=C(OCC(=O)c1ccc[nH]1)c1ccc(Cl)c(Cl)c1` gave ELG1 genotox -2% and ELG1 DNA repair 20%.
`CC(=O)Nc1ccc(NC(=S)NC(=O)c2oc3ccccc3c2C)cc1` gave SMN2 splice up -24%, ELG1 genotox 10%, ELG1 DNA repair 12%, NPC1 prom act 1%, Rab9 promoter act 6% and FLuc counter 0%.
`COc1cc(C(=O)NCC(=O)OCn2nnc3ccccc3c2=O)cc(OC)c1OC` gave SMN2 splice up 6%, ELG1 genotox 2%, ELG1 DNA repair -9%, NPC1 prom act -1%, Rab9 promoter act -6% and FLuc counter -3%.
For CCCNc1c(F)c(F)c2c(C)c3ccccc3nc2c1F the results were SMN2 splice up 13%, ELG1 genotox inconclusive, ELG1 DNA repair inconclusive, NPC1 prom act inconclusive, Rab9 promoter act inconclusive and FLuc counter 6µM*.
Screening NNC(=O)c1ccc(OCc2nc3ccccc3[nH]2)cc1 returned SMN2 splice up -15%[9.22 µM].
Screening Clc1cccc(N2CCN(c3ncnc4c3nc3n4CCCC3)CC2)c1 returned SMN2 splice up inconclusive and FLuc counter 19µM*.
`CS(=O)(=O)c1ccc(NCC2CCCO2)c([N+](=O)[O-])c1` (stereo unspecified) gave ELG1 genotox 4%, ELG1 DNA repair 5%, NPC1 prom act -5%, Rab9 promoter act -4% and FLuc counter 3%.
For O=C(NC1CCCCCCC1)C1CCN(c2nc3ccccc3o2)CC1 the results were SMN2 splice up -73%, ELG1 genotox inconclusive, ELG1 DNA repair 16µM*, NPC1 prom act 5%, Rab9 promoter act -11% and FLuc counter 4%.
Screening CCCCOCCCNC(=O)N[C@H](C(=O)OC)C(C)C returned SMN2 splice up 3%, ELG1 genotox 0%, ELG1 DNA repair 1%, NPC1 prom act 15%, Rab9 promoter act 4% and FLuc counter 0%.
For COc1ccc(C(=O)CCC(=O)O)cc1 the results were SMN2 splice up -14%, ELG1 genotox 6%, ELG1 DNA repair 5%, NPC1 prom act 1%, Rab9 promoter act -8% and FLuc counter 4%.
CCNC(=O)c1ccc(CSc2nc3cccnc3n2Cc2ccc(OC)cc2)cc1 was read as FLuc counter 21µM*.
Screening O=C(O)CCC(=O)NNC(=O)c1ccc(-c2ccccc2)cc1 returned SMN2 splice up 26%, ELG1 genotox 2%, ELG1 DNA repair 17%, NPC1 prom act -1%, Rab9 promoter act 1% and FLuc counter 19µM*.
`CCOCCN1CCN(c2c(C)c(C)nc3cc(-c4cc(OC)cc(OC)c4)nn23)CC1` gave SMN2 splice up 14%, ELG1 genotox -17%, ELG1 DNA repair 16µM*, NPC1 prom act 0%, Rab9 promoter act -7% and FLuc counter -9%.
`CCCn1cc(S(=O)(=O)CC(=O)Nc2ccc(OC)cc2OC)c2ccccc21` gave SMN2 splice up 13%, ELG1 genotox -5%, ELG1 DNA repair -20%, NPC1 prom act -6%, Rab9 promoter act -1% and FLuc counter 0%.
Screening COC(=O)C1CCCCN1C(=O)CCc1nnc(CCc2c[nH]c3ccccc23)o1 (stereo unspecified) returned ELG1 genotox 0%, ELG1 DNA repair -13%, NPC1 prom act -23%, Rab9 promoter act -2% and FLuc counter 2%.
